# High-throughput results (PubChem)
# Sampled rows, rich in hits. Any-hit rate of the full collection: about 18%.
# DT40 TDP1 no CPT – qHTS for Inhibitors of human tyrosyl-DNA phosphodiesterase 1 (TDP1): qHTS in cells in absence of CPT; DT40 Tdp1-/- hTDP1 cells, no CPT, ATP luminescence, 48 h; Potency, µM (series often up to 46.2 µM), inactives show top-dose activity change, negative = growth inhibition, actives largely listed as inhibitors; 420,000 tested, 15% active; AID 686978, 2013; also: potency is read from the fitted curve at half-maximal effect; nearly all actives have a fitted effect of over 55% in size
#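 Camptothecin absent (DMSO only). Human TDP1-complemented DT40 knockout cells, 400 cells/well, 37 °C for minimum 48 hr; ATP measured via CellTiter-Glo, 30 min dark incubation, luminescence.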
# TDP1 cell CPT – growth inhibition of DT40 Tdp1-/-;hTDP1 cells with camptothecin (screen for TDP1 inhibitors) | 420,000 tested, 12% active | Potency, µM (highest dose often 46.2 µM), for the others: at the top dose activity change, negative = growth inhibition, actives largely listed as inhibitors | chicken DT40 Tdp1-/-;hTDP1 cells + 20 nM CPT, ATP luminescence, 48 h; also: potency is read from the fitted curve at half-maximal effect; nearly all actives have a fitted effect of over 55% in size
#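 Chicken DT40 Tdp1-/- cells stably complemented with human TDP1 were seeded at 400 cells/well in medium containing 20 nM camptothecin, exposed to pin-transferred compounds, and grown at 37 °C for at least 48 hr. Viability was read as ATP luminescence.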
# Six1-Eya2 inh – inhibitors of human Six1/Eya2 interaction | Q15475+O00167 | AlphaScreen GST-Six1/His-Eya2 binding, biochemical; active compounds read low | activity change, % (no concentration beside the values) | 360,000 tested, 0.56% active; in the data active = activity change below about -65%; inconclusive = mostly about -30% to -63%
#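 AlphaScreen with GST-Six1 and His-Eya2 (5X mix: 250 nM and 500 nM), glutathione donor and nickel acceptor beads; buffer 50 mM Tris pH 8.0, 300 mM NaCl, 1 mM TCEP; 1 h at 37 C in the dark.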
# CtBP-E1A blk – CtBP/E1A binding inhibition; AlphaScreen GST-E1A/His-CtBP binding, 1536-well; active compounds read low; activity change, % (no concentration beside the values); 340,000 tested, 0.49% active; AID 651724; in the data active = activity change below about -65%; inconclusive = mostly about -30% to -63%
#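 Steps: dispense buffer (Tris pH 8.0, NaCl 300 mM, TCEP 1 mM, BSA, Tween 20); add 5X protein mix (GST-E1A, His-CtBP, 125 nM each); pin 23 nL compound; 2 h at 37 °C, dark; add 5X beads (50 ug/mL); 1 h; read.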
# TDP1 inh – blocks human tyrosyl-DNA phosphodiesterase 1. Q9NUW8. recombinant TDP1, AlphaScreen DNA substrate cleavage. Potency, µM (top dose mostly 130 µM), for inactives: top-dose activity change, negative = inhibition, most hits filed as inhibitors. 350,000 tested, 0.28% active; also: potency is read from the fitted curve at half-maximal effect; nearly all actives have a fitted effect of over 40% in size
#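 Compounds were preincubated with Tdp1 (1 nM final) for 15 min at room temperature before substrate (15 nM final) started a 5 min reaction; beads (10 ug/ml final) were then added for 10 min before AlphaScreen detection.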
# IL-1B inflam inh – inhibitors of inflammasome signaling (IL-1 beta secretion); THP-1 LPS/ATP IL-1B secretion, AlphaLISA, 16 h; active compounds read low; activity change, % at 57.5 µM; 360,000 tested, 4.7% active; AID 743279; in the data active = activity change below about -50%; inconclusive = mostly about -30% to -49%
#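 Secreted IL-1B measured by AlphaLISA bead assay after 16 h compound exposure of THP-1 cells; compounds (final up to 57.5 uM) added 1 h before LPS (250 ng/mL) and ATP (1.25 mM) stimulation; lower signal means less secretion.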
# Active calls of the source: *; u = inconclusive; x = no result shown. Unless noted, calls follow the shape of the dose curve; as a rule, active = well fitted curve in the direction sought with a large enough effect; inconclusive = small, poorly fitted or top-dose-only effect, or another doubt; inactive = no such curve, though single readings can be large; an effect the other way counts as inactive or inconclusive. % is scaled to controls: 0 for no effect and ±100 for the full control effect.
SMILES,DT40 TDP1 no CPT,TDP1 cell CPT,Six1-Eya2 inh,CtBP-E1A blk,TDP1 inh,IL-1B inflam inh
COc1ccc(CNC(=O)CC(C)S(=O)(=O)c2ccc3c(c2)NC(=O)CO3)cc1 (stereo not given),2%,-12%,3,3,1%,13
CC(=O)c1cccc(NC(=O)c2c(C)nn(-c3ccccc3)c2Cl)c1,u,-15%,2,8,5%,7
Cc1[nH]c(=O)[nH]c(=O)c1S(=O)(=O)Nc1ccc(F)c(Cl)c1,23%,-4%,3,6,x,5
COc1ccc(S(=O)(=O)N2CCCCCC2)cc1C(=O)N(C)Cc1ccc(Cl)cc1Cl,u,u,1,-10,x,-56*
COc1cccc(-c2cc(C(F)(F)F)nc(-n3cc(Cl)cn3)n2)c1,16µM*,u,18,1,-2%,x
Cc1ccc(CN2CCC(Oc3ccc(C(=O)NCc4ccccn4)cc3)CC2)o1,3%,-18%,6,5,2%,-6
CCCC(C(=O)O)N1C(=O)/C(=C/c2cccn2C)SC1=S (stereo not given),-12%,-20%,-16,-10,-3%,-7
CCCCCn1c(=O)[nH]c2cc(C(=O)N3CCN(c4cccc(OC)c4)CC3)ccc2c1=O,15µM*,23µM*,x,x,-3%,x
CCOC(=O)C(NC(=O)c1ccc(Cl)cc1Cl)(Nc1ccc(C)cc1)C(F)(F)F (stereo not given),16µM*,23µM*,0,5,6%,-21
Cc1ccc(CNC(=O)CNC(=S)N(Cc2ccccc2)Cc2ccccc2F)cc1,u,-20%,-3,2,3%,-69*
Cc1cccc(NC(=O)COc2ccc(/C=C\c3[nH]c(=O)[nH]c(=O)c3[N+](=O)[O-])cc2)c1,-26%,10%,-4,2,0%,11
CCOc1ccc(NC(=O)C2C(c3ccccc3)C2(Cl)Cl)cc1 (stereo not given),23µM*,u,3,8,1%,-9
COc1ccc(CNS(=O)(=O)c2cc(Br)cc3c2N(C(C)=O)C(C)C3)cc1 (stereo not given),u,u,-16,-1,13%,-3
CCCCCCN1C2=NCCN2c2ccccc21,u,u,0,5,5%,-21
CCOc1cc(N2CCOCC2)c(OCC)cc1NC(=O)COC(=O)c1ccc(Cl)nc1,-20%,-17%,3,-4,-4%,-5
COc1cc(C(=S)N2CCOCC2)cc(OC)c1O,-17%,-15%,4,6,x,42
CCOC(=O)NC(=O)/C(C#N)=N\Nc1cccc(Cl)c1,21µM*,23µM*,-2,-6,7%,3
CCN(C[C@H]1N[C@@](C)(C(=O)OC)[C@H]2C(=O)N(Cc3ccccc3)C(=O)[C@@H]12)C(=O)c1ccc(C(C)(C)C)cc1,16µM*,u,-1,4,3%,-10
Cc1ccc(NC(=O)NN2CCOCC2)cc1,15%,12%,8,x,8%,8
Cc1nc2ccccc2c2oc(C(=O)NCC3COc4ccccc4O3)cc12 (stereo not given),12µM*,21µM*,u,-29,3%,45
Cc1ccc(NC(=S)NC(=O)c2sc3ccccc3c2Cl)c(C(=O)O)c1,x,x,x,x,2%,x
Nc1ccc2c(c1)nnn2-c1ccccc1,-22%,-4%,2,-12,4%,-79*
O=C(Nc1cccc(S(=O)(=O)N2CCCCC2)c1)c1ccccc1NS(=O)(=O)c1ccc(F)cc1,21µM*,u,5,14,3%,0
CC(=O)Nc1cc2c(cc1C(=O)c1ccc(C)cc1)OCCO2,3%,-2%,-1,-1,1%,-14
